Compound activity from PubChem.
Shown are actives, neighbours in structure and some others; about 21% of the full set was active somewhere.
DT40 TDP1 CPT: qHTS for Inhibitors of human tyrosyl-DNA phosphodiesterase 1 (TDP1): qHTS in cells in presence of CPT | hit rate 12% among 420,000 | AID 686979, 2013 | chicken DT40 Tdp1-/-;hTDP1 cells + 20 nM CPT, ATP luminescence, 48 h | Potency, µM (highest dose often 46.2 µM), hits mostly inhibitors; further: nearly all actives have a fitted effect of over 55% in size
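Chicken DT40 Tdp1-/- cells stably complemented with human TDP1 were seeded at 400 cells/well in medium containing 20 nM camptothecin, exposed to pin-transferred compounds, and grown at 37 °C for at least 48 hr. Viability was read as ATP luminescence.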
VP16 counter: VP16 counterscreen qHTS for inhibitors of ROR gamma transcriptional activity | Drosophila S2 Gal4-VP16 UAS-luciferase, luminescence, 20 h | Potency, µM (titrated, usually from 53.6 µM), usual class: inhibitors | hit rate 3.5% among 310,000 | AID 2546, 2010;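 further: Gal4-VP16 expression switched on by copper sulfate through the metallothionein promoter; nearly all actives have a fitted effect of over 50% in size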
RORgamma inh: qHTS for inhibitors of ROR gamma transcriptional activity; Nuclear receptor ROR-gamma (Mus musculus), P51450; Drosophila S2 Gal4-RORgamma UAS-luciferase reporter, 20 h; Potency, µM (series often up to 53.6 µM), hits mostly inhibitors; hit rate 5.4% among 310,000; AID 2551, 2010; further: nearly all actives have a fitted effect of over 60% in size
Target sequence (P51450 whole entry, looked up, the tested form may be a part): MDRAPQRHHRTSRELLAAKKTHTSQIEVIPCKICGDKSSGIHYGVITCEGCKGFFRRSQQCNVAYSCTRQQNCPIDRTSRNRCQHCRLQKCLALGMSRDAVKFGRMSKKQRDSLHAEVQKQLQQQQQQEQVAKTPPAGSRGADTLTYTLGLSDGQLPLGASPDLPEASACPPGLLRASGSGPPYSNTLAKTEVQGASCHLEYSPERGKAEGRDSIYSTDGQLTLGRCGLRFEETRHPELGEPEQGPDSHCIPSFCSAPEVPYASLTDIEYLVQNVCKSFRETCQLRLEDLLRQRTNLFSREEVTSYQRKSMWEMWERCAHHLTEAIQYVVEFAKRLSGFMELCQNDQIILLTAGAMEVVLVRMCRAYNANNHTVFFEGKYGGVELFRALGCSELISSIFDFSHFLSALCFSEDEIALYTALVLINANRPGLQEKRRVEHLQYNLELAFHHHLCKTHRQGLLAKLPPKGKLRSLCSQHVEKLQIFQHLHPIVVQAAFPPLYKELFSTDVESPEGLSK
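ROR gamma transcriptional activity was tracked as Gal4-UAS luciferase output in stably transfected Drosophila Schneider cells, with compound added 1 hr before 700 uM copper sulfate induction and a 20 hr ambient-temperature incubation.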
IL1B secr inh: qHTS for Inhibitors of Inflammasome Signaling: IL-1-beta AlphaLISA Primary Screen; THP-1 LPS/ATP IL-1B secretion, AlphaLISA, 16 h; hits give low values; hit rate 4.7% among 360,000; activity change, % at 57.5 µM; in the data active means activity change below about -50%; inconclusive means mostly about -30% to -49%
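THP-1 cells pretreated 1 hr with compounds (up to 57.5 uM final), then stimulated with LPS (250 ng/mL final) plus ATP (1.25 mM final); secreted IL-1B measured by AlphaLISA after 16 hr, decreased signal indicating inhibition.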
ELG1 DNA repair: qHTS screen for small molecules that inhibit ELG1-dependent DNA repair in human embryonic kidney (HEK293T) cells expressing luciferase-tagged ELG1. HEK293T ELG1-luciferase reporter, luminescence, 16 h; DNA damage induced by 5-fluorouridine. Potency, µM (doses to about 46.1 µM), most hits filed as inhibitors. hit rate 2.3% among 330,000. AID 504467, 2011; further: nearly all actives have a fitted effect of over 55% in size
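5-Fluorouridine DNA damage + compound/DMSO, 2,000 cells/well, 16 h, 37 °C/5% CO2. ONE-Glo, 30 min RT, luminescence. Readout = decrease in reporter signal.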
TDP1 cell noCPT: qHTS for Inhibitors of human tyrosyl-DNA phosphodiesterase 1 (TDP1): qHTS in cells in absence of CPT; DT40 Tdp1-/- hTDP1 cells, no CPT, ATP luminescence, 48 h; Potency, µM (titrated, usually from 46.2 µM), actives largely listed as inhibitors; hit rate 15% among 420,000; AID 686978, 2013; further: nearly all actives have a fitted effect of over 55% in size
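DT40 Tdp1-/-;hTDP1 cells, no CPT (DMSO vehicle only), 400 cells/well; compounds pin-transferred; ≥48 hr, 37 °C; CellTiter-Glo 30 min RT dark, luminescence read.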
Numbers stand for hits; n = inactive; u = inconclusive; x = not tested or not shown; [ ] = another dose, or the depositor's remark. Unless noted, the call rests on the fitted dose curve; in most records, active means well fitted curve in the direction sought with a large enough effect; inconclusive means small, poorly fitted or top-dose-only effect, or another doubt; inactive means no such curve, though single readings can be large; an effect the other way counts as inactive or inconclusive.

SMILES	DT40 TDP1 CPT	VP16 counter	RORgamma inh	IL1B secr inh	ELG1 DNA repair	TDP1 cell noCPT
COc1ccc(-c2cc3nc(C)cc(N4CCN(C(=O)c5ccco5)CC4)n3n2)cc1	20.6µM	x	x	n	x	11.6µM
O=C(Nc1cccc(Cl)c1)N1CCCCCC1	n	n	n	n	u	n
CCOC(=O)N1CCN(c2nc3ccccn3c(=O)c2C=O)CC1	15µM	n	n	n	u	u
COc1ccc(CN(C)C(=O)Cn2cnc3c(OCc4ccccc4)ncnc32)cc1OC	u	x	x	n	u	n
COc1cccc(N2CCN(C(=O)c3cc4cc5cc(C)ccc5nc4s3)CC2)c1	n	x	x	x	x	n
CC(C)(C)c1ccc(NC(=O)COC(=O)C2CCCC2)cc1	n	x	x	n	u	n
Cc1nn(-c2ccccc2)c(C)c1/C=N/NC(=O)c1ccccc1O	n	u	u	n	u	n
CCOC1=C2[C@@H](CN(S(=O)(=O)c3ccc(C)cc3)[C@H]2c2ccccc2Cl)[C@H]2C(=O)N(Cc3ccccc3)C(=O)[C@H]2C1	18µM	x	x	n	x	15µM
CCOC(=O)c1ccc(N2C(=O)c3n[nH]c(-c4cccs4)c3C2c2ccc(O)c(OC)c2)cc1 (centres undefined)	u	x	x	x	x	21µM
O=C(Cc1ccccc1[N+](=O)[O-])NCCC1=CCCCC1	n	n	n	n	n	u
Cc1ccc(-c2nnc(N3CCOCC3)c3ccccc23)cc1S(=O)(=O)NCC1CCCO1 (centres undefined)	u	u	n	u	u	26µM
O=C(NC1CCN(Cc2ccccc2)CC1)c1c(Cl)cccc1Cl	n	n	n	n	n	n
C[C@H](CO)N1C[C@H](C)[C@@H](CN(C)Cc2cccc(C(F)(F)F)c2)OCc2cnnn2CCCC1=O	u	x	x	n	x	u
COc1ccc(-c2nc3ccccn3c2CN2CCN(c3ccccc3F)CC2)cc1	u	n	n	n	u	23µM
Cc1nnc(NCCc2ccccc2)c2ccccc12	u	n	u	n	u	23µM
CCOC(=O)c1cnc2cc(C(F)(F)F)ccc2c1Nc1cc(C)ccc1OC	n	x	x	x	x	u
COc1ccc(CCn2c(-c3ccc(Cl)cc3)n[nH]c2=S)cc1OC	u	u	1.6µM	n	n	n
O=S1(=O)c2ccc(Br)cc2N2CC[C@H](C2)N1Cc1ccc(Cl)cc1	1.3µM	x	x	n	x	1.64µM
O=C(CN1C(=O)COc2ccc(S(=O)(=O)N3CCOCC3)cc21)NCc1ccc(Cl)cc1	n	x	x	x	x	n
CC1CCCC(NC(=S)NC(=O)c2ccccc2Br)C1C (centres undefined)	u	5µM	2.5µM	n	u	u
CCOC(=O)c1nn(-c2ccc(Cl)cc2)c2nnc(Cc3ccc(C)cc3)c(=O)n12	n	22µM	n	n	n	n
Cc1ccc(NS(=O)(=O)c2cc3[nH]c(=O)c(=O)[nH]c3cc2C)cc1N(C)C	n	x	x	x	x	n
CN(C)CCCNc1nc(-c2ccccc2)nc2ccccc12	n	n	n	u	n	n
CCCCC(=O)N(C)c1c(C)nc2ccc(C(=O)N3CCN(c4ccccc4)CC3)cn12	n	x	x	n	x	n
CC1=C(C(=O)N2CCOCC2)C(c2ccc(O)cc2)NC(=S)N1 (centres undefined)	n	n	n	n	n	n
SMILES	DT40 TDP1 CPT	VP16 counter	RORgamma inh	IL1B secr inh	ELG1 DNA repair	TDP1 cell noCPT
CCS(=O)(=O)NC(C)C(c1cccs1)N1CCN(C)CC1 (centres undefined)	n	n	n	n	n	n
COCCn1c(=N)c(C(=O)NCC2CCCO2)cc2c(=O)n3ccccc3nc21 (centres undefined)	n	x	x	x	x	n
CN(C)c1ccc(Nc2ncnc3sc4c(c23)CCCC4)cc1	u	x	x	x	x	23µM
OCC(Cc1ccccc1)Nc1c2ccccc2nc2ccccc12 (centres undefined)	u	n	n	-52.4	n	16.4µM
Cc1cccnc1NC(=O)c1cccc(S(=O)(=O)N2CCCc3ccccc32)c1	u	u	11µM	n	u	u
COc1ccc(-n2ncc3c(=O)n(CC(=O)N4CCCc5ccccc54)cnc32)cc1	u	n	u	n	u	23µM
CN(C)CC(C)(O)c1ccc2c(c1)CN(Cc1cccn1-c1ncccn1)CCO2 (centres undefined)	n[9.04 µM]	x	x	x	x	n
Cc1cc(C(=O)c2ccc(C(C)(C)C)cc2)c(NC(=O)CCl)s1	5.8µM	u	11.2µM	-50.7	n	4.61µM
Cc1ccc(S(=O)(=O)N(C)/N=C/C=C/c2ccccc2)cc1	n	n	u	n	n	n
CC(C)C[C@H](NC(=O)[C@H](CC(C)C)NC(=O)[C@@H](Cc1c[nH]c2ccccc12)NC(=O)[C@H](Cc1ccccc1)NC(=O)[C@@H](Cc1c[nH]c2ccccc12)NC(=O)[C@H](CCC(N)=O)NC(=O)[C@H](CCC(N)=O)NC(=O)[C@@H]1CCCN1C(=O)[C@H](CCCCN)NC(=O)[C@@H]1CCCN1C(=O)[C@H](N)CCCN=C(N)N)C(N)=O	x	n	n	x	x	x
Cc1ccc(NC(=S)NCc2ccc3[nH]c4c(c3c2)CCCC4)cc1	u	2.8µM	7.9µM	u	u	13µM
CCCCCCCCCCCCCCCC[n+]1ccc(/C=C/c2c[nH]c3ccccc23)cc1	0.891µM	x	x	x	x	0.708µM
Cc1ccccc1-c1nnc(SCC(=O)NC2CCS(=O)(=O)C2)n1C (centres undefined)	n	x	x	n	n	n
O=C(COc1ccccc1-c1ccccc1)NCc1ccco1	n	u	u	-50.9	u	n
Cc1cccc(N2C(=O)c3cccc4c(N(C)CCO)ccc(c34)C2=O)c1	u	n	1.3µM	n	n	18µM
COc1ccc([N+](=O)[O-])cc1CN1CCN(c2ncc(Cc3ccccc3)cn2)CC1	20.6µM	x	x	n	x	18.4µM
CS(=O)(=O)Nc1cccc(NC(=O)c2cccc3c(-c4cccc(C(N)=O)c4)coc23)c1	18µM	x	x	u	x	u
Cn1ccnc1Sc1cc(NCCCO)c([N+](=O)[O-])c2nonc12	3.3µM	11µM	1.3µM	-101	u	5.2µM
CC(=O)Nc1ccc(CN2C(=O)C(C)(C)ON=C2c2ccc(C(F)(F)F)cc2)cc1	n	x	x	n	x	n
COc1ccccc1N=Cc1c(C)[nH]n(-c2ccc(C)cc2C)c1=O	n	n	n	n	n	n
CC(C)(C)C(=O)O/N=C(\N)c1ccc(Oc2cc(Cl)cc(Cl)c2)c([N+](=O)[O-])c1	u	n	n	-61	n	u
COc1cccc(NC(=O)CN(C)CC(=O)NCc2ccc(F)cc2)c1	u	x	x	n	n	n
CC(=O)c1cccc(NC(=O)Cn2ccn3nc(-c4ccccc4)cc3c2=O)c1	n	x	x	x	x	n
CCSc1ccccc1C(=O)N1CCN(c2nc3ccccc3s2)CC1	u	x	x	x	x	14.6µM
COC(=O)c1sc(NC(=O)COc2ccccc2C)nc1C	n	n	u	n	u	n
